Test results from the supplement of paper PMC6555819.

Experiments:
Test in all cases: PBM binding z-score (relative to random genomic background probes); higher = stronger binding; sequences stand for … in GC…GCGATTGACAGCGTAGAATGAAGG
[1] = test system: FXR:RXRa (NR concentration 270 nM, RXRa partner concentration 90 nM)
Procedure, shortened: (§1)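 Ligand-free nuclear receptor dimers were applied to custom Agilent 4×180K protein-binding microarrays whose double-stranded probes carried direct-repeat seeds, single-nucleotide variants, half-site ablations and random human genomic background sequences in 34-nt variable regions. Incubation lasted 1 h. Binding z-scores were computed against the random background probes from regression-normalized fluorescence.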

[2] = test system: LXRa:RXRa (NR concentration 270 nM, RXRa partner concentration 90 nM)
Procedure, shortened: as §1

[3] = test system: LXRa homodimer (NR concentration 270 nM)
Procedure, shortened: as §1

[4] = test system: LXRb:RXRa (NR concentration 270 nM, RXRa partner concentration 90 nM)
Procedure, shortened: as §1

[5] = test system: LXRb homodimer (NR concentration 270 nM)
Procedure, shortened: as §1

[6] = test system: PPARa:RXRa (NR concentration 270 nM, RXRa partner concentration 90 nM)
Procedure, shortened: as §1

[7] = test system: PPARg:RXRa (NR concentration 180 nM, RXRa partner concentration 90 nM)
Procedure, shortened: as §1

[8] = test system: PPARg:RXRa 270nM:90nM, anti-RXR (NR concentration 270 nM, RXRa partner concentration 90 nM)
Procedure, shortened: as §1

[9] = test system: PPARg:RXRa 30nM:10nM, anti-RXR (NR concentration 30 nM, RXRa partner concentration 10 nM)
Procedure, shortened: as §1

[10] = test system: PPARg:RXRa 90nM:30nM, anti-RXR (NR concentration 90 nM, RXRa partner concentration 30 nM)
Procedure, shortened: as §1

[11] = test system: PPARg:RXRa DBDmut IVT, anti-RXR (DBD mutation: RXRa K156A/R161A, NR concentration 270 nM, RXRa partner concentration 90 nM)
Procedure, shortened: as §1

[12] = test system: PPARg:RXRa IVT, anti-PPARg (NR concentration 270 nM, RXRa partner concentration 90 nM)
Procedure, shortened: as §1

[13] = test system: PPARg DBDmut:RXRa IVT, anti-PPARg (DBD mutation: PPARg1 K132A/R137A, NR concentration 270 nM, RXRa partner concentration 90 nM)
Procedure, shortened: as §1

[14] = test system: PPARg DBDmut IVT, anti-PPARg (DBD mutation: PPARg1 K132A/R137A, NR concentration 270 nM)
Procedure, shortened: as §1

[15] = test system: PPARg homodimer (NR concentration 180 nM)
Procedure, shortened: as §1

[16] = test system: PXR:RXRa (NR concentration 270 nM, RXRa partner concentration 90 nM)
Procedure, shortened: as §1

[17] = test system: PXR homodimer (NR concentration 270 nM)
Procedure, shortened: as §1

[18] = test system: RARa:RXR (NR concentration 270 nM, RXRa partner concentration 90 nM)
Procedure, shortened: as §1

[19] = test system: RARa homodimer (NR concentration 270 nM)
Procedure, shortened: as §1

[20] = test system: RARb:RXRa (NR concentration 270 nM, RXRa partner concentration 90 nM)
Procedure, shortened: as §1

## TGAATGAGGTTATAAGATCAGGGGACGTTGCAAA
[1]
  PBM binding z-score: 1.42
[2]
  PBM binding z-score: 1.51
[3]
  PBM binding z-score: -0.106
[4]
  PBM binding z-score: 1.61
[5]
  PBM binding z-score: 0.309
[6]
  PBM binding z-score: 2.73
[7]
  PBM binding z-score: 1.65
[8]
  PBM binding z-score: 1.96
[9]
  PBM binding z-score: 0.887
[10]
  PBM binding z-score: 1.28
[11]
  PBM binding z-score: 1.5
[12]
  PBM binding z-score: 1.82
[13]
  PBM binding z-score: 0.706
[14]
  PBM binding z-score: 0.291
[15]
  PBM binding z-score: 0.361
[16]
  PBM binding z-score: 0.901
[17]
  PBM binding z-score: 0.3
[18]
  PBM binding z-score: 1.58
[19]
  PBM binding z-score: 0.169
[20]
  PBM binding z-score: 1.43

## CCGACTGGGGCATAGGGTTACCATAAGCCAGCCC
[1]
  PBM binding z-score: 0.216
[2]
  PBM binding z-score: 1.62
[3]
  PBM binding z-score: -0.605
[4]
  PBM binding z-score: 0.389
[5]
  PBM binding z-score: -0.905
[6]
  PBM binding z-score: 2.07
[7]
  PBM binding z-score: 3.45
[8]
  PBM binding z-score: 4.29
[9]
  PBM binding z-score: 2.36
[10]
  PBM binding z-score: 4
[11]
  PBM binding z-score: 2.48
[12]
  PBM binding z-score: 3.41
[13]
  PBM binding z-score: -0.334
[14]
  PBM binding z-score: -1.39
[15]
  PBM binding z-score: 0.589
[16]
  PBM binding z-score: 0.141
[17]
  PBM binding z-score: -0.597
[18]
  PBM binding z-score: 0.817
[19]
  PBM binding z-score: -1.05
[20]
  PBM binding z-score: 1.25

## ACTAGTTGGTCAACTGAGGTCACACACAATTCGG
[1]
  PBM binding z-score: 4.03
[2]
  PBM binding z-score: 4.75
[3]
  PBM binding z-score: 3.24
[4]
  PBM binding z-score: 3.99
[5]
  PBM binding z-score: 0.711
[6]
  PBM binding z-score: 4.31
[7]
  PBM binding z-score: 3.06
[8]
  PBM binding z-score: 3.01
[9]
  PBM binding z-score: 0.826
[10]
  PBM binding z-score: 2.8
[11]
  PBM binding z-score: 2.42
[12]
  PBM binding z-score: 3.75
[13]
  PBM binding z-score: 1.07
[14]
  PBM binding z-score: 0.421
[15]
  PBM binding z-score: 2.02
[16]
  PBM binding z-score: 6
[17]
  PBM binding z-score: 1.2
[18]
  PBM binding z-score: 4.59
[19]
  PBM binding z-score: 1.19
[20]
  PBM binding z-score: 4.1

## ATCTCTAGGTAAGACTCAGTTCTGTGAAGAACGC
[1]
  PBM binding z-score: 0.335
[2]
  PBM binding z-score: 0.184
[3]
  PBM binding z-score: 0.199
[4]
  PBM binding z-score: 0.00724
[5]
  PBM binding z-score: 0.696
[6]
  PBM binding z-score: 0.118
[7]
  PBM binding z-score: -0.0876
[8]
  PBM binding z-score: -0.0102
[9]
  PBM binding z-score: -0.0402
[10]
  PBM binding z-score: -0.012
[11]
  PBM binding z-score: 1.91
[12]
  PBM binding z-score: 0.663
[13]
  PBM binding z-score: 0.175
[14]
  PBM binding z-score: 0.855
[15]
  PBM binding z-score: 0.76
[16]
  PBM binding z-score: 0.28
[17]
  PBM binding z-score: 0.287
[18]
  PBM binding z-score: 0.274
[19]
  PBM binding z-score: 1.02
[20]
  PBM binding z-score: -0.117

## ACTAGCAGGCCAATGGTCACTCAAGATTAGTCCG
[1]
  PBM binding z-score: -0.525
[2]
  PBM binding z-score: -0.42
[3]
  PBM binding z-score: -0.46
[4]
  PBM binding z-score: -0.417
[5]
  PBM binding z-score: -0.678
[6]
  PBM binding z-score: 0.789
[7]
  PBM binding z-score: 2.17
[8]
  PBM binding z-score: 3.26
[9]
  PBM binding z-score: 0.959
[10]
  PBM binding z-score: 2.79
[11]
  PBM binding z-score: 0.92
[12]
  PBM binding z-score: 0.714
[13]
  PBM binding z-score: -0.0875
[14]
  PBM binding z-score: -0.449
[15]
  PBM binding z-score: 0.0967
[16]
  PBM binding z-score: -0.626
[17]
  PBM binding z-score: -0.69
[18]
  PBM binding z-score: -0.449
[19]
  PBM binding z-score: -0.683
[20]
  PBM binding z-score: 0.677

## CCTTATGGGTCACTGACAGGTTATAGCATTTGGA
[1]
  PBM binding z-score: 3.95
[2]
  PBM binding z-score: 3.45
[3]
  PBM binding z-score: 0.192
[4]
  PBM binding z-score: 2.96
[5]
  PBM binding z-score: -0.062
[6]
  PBM binding z-score: 4.93
[7]
  PBM binding z-score: 5.81
[8]
  PBM binding z-score: 5.11
[9]
  PBM binding z-score: 2.32
[10]
  PBM binding z-score: 4.08
[11]
  PBM binding z-score: 5.9
[12]
  PBM binding z-score: 6.16
[13]
  PBM binding z-score: 0.901
[14]
  PBM binding z-score: 0.187
[15]
  PBM binding z-score: 2.16
[16]
  PBM binding z-score: 2.86
[17]
  PBM binding z-score: 0.162
[18]
  PBM binding z-score: 3.89
[19]
  PBM binding z-score: 0.956
[20]
  PBM binding z-score: 3.8

## CTCGAAAGGTCGGGTGAGGTGAGTATACGGATAA
[1]
  PBM binding z-score: 3
[2]
  PBM binding z-score: 2.3
[3]
  PBM binding z-score: 0.0705
[4]
  PBM binding z-score: 2.18
[5]
  PBM binding z-score: 0.195
[6]
  PBM binding z-score: 3.49
[7]
  PBM binding z-score: 1.32
[8]
  PBM binding z-score: 1.78
[9]
  PBM binding z-score: 0.448
[10]
  PBM binding z-score: 1.04
[11]
  PBM binding z-score: 0.384
[12]
  PBM binding z-score: 1.74
[13]
  PBM binding z-score: 0.713
[14]
  PBM binding z-score: 0.324
[15]
  PBM binding z-score: 1.4
[16]
  PBM binding z-score: 3.82
[17]
  PBM binding z-score: 0.334
[18]
  PBM binding z-score: 3.01
[19]
  PBM binding z-score: 0.691
[20]
  PBM binding z-score: 3.52
